Here are results for 40 compounds from PubChem BioAssay AID1567 (National Center for Advancing Translational Sciences (NCATS), 2009).

Records with an inconclusive call do not appear. Entries that show only a call come without a potency. The source made the active and inactive calls. Calls follow the shape of the dose curve; as a rule, active = well fitted inhibition curve with a large enough effect; inconclusive = small, poorly fitted or top-dose-only effect, or effect the other way; inactive = no such curve, though single readings can be large or run the other way.

Sequence of Thyroid hormone receptor beta (Homo sapiens) (P10828 whole entry, looked up): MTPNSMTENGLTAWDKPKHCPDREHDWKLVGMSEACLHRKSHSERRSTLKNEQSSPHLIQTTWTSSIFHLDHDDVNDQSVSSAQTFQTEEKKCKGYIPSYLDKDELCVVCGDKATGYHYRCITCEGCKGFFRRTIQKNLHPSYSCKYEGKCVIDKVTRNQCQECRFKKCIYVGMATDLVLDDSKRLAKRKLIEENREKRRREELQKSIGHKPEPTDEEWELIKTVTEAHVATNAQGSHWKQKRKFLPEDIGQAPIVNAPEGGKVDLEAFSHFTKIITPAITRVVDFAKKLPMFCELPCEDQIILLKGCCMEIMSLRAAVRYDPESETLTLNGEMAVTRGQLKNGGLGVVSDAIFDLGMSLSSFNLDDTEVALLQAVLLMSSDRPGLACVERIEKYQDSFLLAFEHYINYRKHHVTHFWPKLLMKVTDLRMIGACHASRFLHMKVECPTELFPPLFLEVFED

The target of the assay is Thyroid hormone receptor beta (Homo sapiens) (UniProt P10828). Put plainly: Cell-based Gene Reporter Secondary Assay to Characterize qHTS Inhibitors of the Interaction of Thyroid Hormone Receptor and Steroid Receptor Coregulator 2. To be noted: WRO cells TRbeta TRE-luciferase, T3-stimulated, 16 h; series mostly up to 29.9 µM. The source says:
NIH Molecular Libraries Probe Production Network [MLPCN] NIH Chemical Genomics Center [NCGC] MLPCN Grant: DK058080 Assay Provider: R. Kip Guy, St. Jude Children's Research Hospital NCGC Assay Overview: Thyroid receptor (TR) regulates many homeostatic processes including basal metabolism, cardiovascular function, body weight, and lipid trafficking. TR modulators are potential therapeutics for obesity and hyperlipidemias but current thyroid analogs have undesirable side effects, particularly cardiac stimulation. This secondary assay characterized selected actives identified in the qHTS for Inhibitors of the Interaction of Thyroid Hormone Receptor and Steroid Receptor Coregulator 2. The human follicular thyroid carcinoma cell line WRO (kindly provided by Dr. M. D. Ringel) stably expresses TRbeta and a luciferase reporter gene fused to TR response element. The addition of T3 ligand elevates expression of the TRE luciferase reporter. This assay measures the transcriptional activity of compounds.
NCGC Assay Protocol Summary: Cells were maintained in RPMI 1640 culture medium supplemented with 10% heat-inactivated FBS, 0.33 mg/ml hygromycin, 0.33 mg/ml geneticin, 50 units/ml penicillin, 50 ug/ml streptomycin. Cells were harvested and resuspended at 330,000 cells/ml in assay medium (50% DMEM 50% F-12 medium without Phenol-Red (Cellgro #16-405-CV), L-glutamine, 10% heat inactivated and charcoal treated FBS, 100 uM non-essential amino acid, 50 units/ml penicillin, 50 ug/ml streptomycin). Cells were dispensed at 10,000 cells/30 ul/well into 384 well plates (Corning 3917) and incubated 12 h at 37 C and 5% CO2. Compounds and T3 (100nM final concentration) were added using a pin tool and plates were incubated 16 h incubation at 37 C and 5% CO2. Following incubation, plates were equilibrated at ambient temperature for 30 min, 30 ul of Bright-Glo (Promega) was added and luminescence was detected by an EnVision (PerkinElmer).
Turning to `CN1CCc2ccc3c4c2[C@]1(C)Cc1cccc(c1-4)OCO3`, the Potency is 7.94 µM (active).
For `COc1cc(NCCCC(C)N)c2ncccc2c1` (stereo not given), the Potency is 3.16 µM (active).
Take `Cc1nc2ccccc2n2c(O)c(CC(=O)O)cc12`: the Potency result was “inactive”.
The value for `Nc1cccnc1Sc1cc(Cl)c(Cl)cc1Cl` was “inactive”.
The value for `Cn1cc(/C=C2\SC(=S)N(NC(=O)c3ccccc3)C2=O)c2ccccc21` was “inactive”.
For `CC1=NN(c2ccc(F)cc2)C(=O)C1C(c1cccc(O)c1)c1c(C)[nH]n(-c2ccc(F)cc2)c1=O` (stereo not given) the value was “inactive”; for `Cc1cc(C)cc(OCC(=O)NCCc2nc3ccccc3[nH]2)c1`, “inactive”.
For `CCOc1cc(N2CCOCC2)c(OCC)cc1NC(C)C(=O)N1CCN(CC)CC1` (stereo not given), the Potency result is “inactive”.
The value for `CC(NC(=O)Nc1ccc(O)cc1)(C(F)(F)F)C(F)(F)F` was “inactive”; that for `CN1c2ccccc2C(C)(C)C12C=Nc1c(ccc3ccccc13)O2` (stereo not given) was 4.47 µM (active); that for `COc1cc(NC(C)CCCN)c2ncccc2c1` (stereo not given) was 22.4 µM (active).
The value for `CCOc1cc(C(c2c(C)[nH][nH]c2=O)c2c(C)[nH][nH]c2=O)ccc1OS(=O)(=O)c1ccc(C)cc1` was “inactive”.
`C=CCNC(=O)/C(C#N)=C\c1cc(Cl)c(OCC)c(OC)c1`: the Potency result is “inactive”.
For `CN1N=C(C(C)(C)C)CC1=O` the value was “inactive”; for `CCC(CNc1cc(OC)cc2cccnc12)NC1CCCCC1` (stereo not given), 6.31 µM (active); for `C=CCSc1nnc2n(-c3ccccc3OC)c(=O)c3c4c(sc3n12)CCC4`, “inactive”.
The value for `CN1c2ccccc2C(C)(C)C12C=Nc1c(cc(N3CCOCC3)c3ccccc13)O2` (stereo not given) was “inactive”; that for `CC1=NN(Cc2ccccc2)C(=O)C1` was “inactive”.
For `CCSc1ncc(Cl)c(C(=O)Nc2nc3ccc(OC)cc3s2)n1` the value was “inactive”; for `Cc1ccc(OC(=S)Nc2ccc(O)cc2)cc1`, “inactive”; for `Cc1ccc2c(CC(=O)Nc3c(C(=O)c4ccc(F)cc4)oc4ccccc34)coc2c1C`, “inactive”.
On to `CCCc1nc2c(=O)n(C)c(=O)nc-2n(C)n1`, for which the Potency is 0.794 µM (active).
The value for `CCOc1ccc(NC(=O)C(c2ccccn2)N(C(=O)CCl)c2ccc(F)cc2)cc1` (stereo not given) was “inactive”.
For `CCOC(=O)C(NC(=O)Nc1ccc(O)cc1)(c1ccccc1)C(F)(F)F` (stereo not given) the value was “inactive”; for `O=C(O)[C@H]1CN(CCCP(=O)(O)O)CCN1`, “inactive”.
As to `Cn1c(NNC(=O)c2c(F)cccc2F)cc(=O)n(C)c1=O`, the Potency result is “inactive”.
For `CCc1ccc2c(c1)c1nc(C)sc1n2CC` the value was “inactive”; for `Nc1cc(-c2ccncc2)c[nH]c1=O`, 14.1 µM (active).
The value for `Nc1cnccc1C(=O)O` was “inactive”.
The value for `O=c1cc(C23CC4CC(CC(C4)C2)C3)[nH][nH]1` was “inactive”; that for `Cc1cccc(S(=O)(=O)c2cn(Cc3ccccc3)c3cc(N4CCC(C)CC4)c(F)cc3c2=O)c1` was “inactive”.
Turning to `CCC(NC(=O)Nc1ccc(O)cc1)(C(F)(F)F)C(F)(F)F`, the Potency entry was “inactive”.
The value for `CCOC(=O)c1cnc2nc(NCc3ccc(OC)c(OC)c3)[nH]n2c1=O` was “inactive”; that for `Cc1ccc(-c2nc(S(=O)(=O)c3ccc(F)cc3)c(SCC(=O)NCC3CCCO3)o2)cc1` (stereo not given) was “inactive”.
As for `O=C(NNc1cc(N2CCOCC2)nc(N2CCOCC2)n1)c1ccc([N+](=O)[O-])cc1`, the Potency entry is “inactive”.
Regarding `Cc1nnc(SCC(=O)Nc2ccc(N(C)C)cc2)[nH]c1=O`, the Potency entry was “inactive”.
For `COc1ccc(-c2nc(CS(=O)CC(=O)NCc3ccccn3)c(C)o2)cc1` (stereo not given) the value was “inactive”; for `COc1ccc2ccc3c(c2c1)N=CC1(O3)N(C)c2ccccc2C1(C)C` (stereo not given), “inactive”; for `O=C(Nc1nc2ccc(Cl)cc2s1)c1ccc(N2CCCCC2)c([N+](=O)[O-])c1`, “inactive”.
As to `CN(C)c1cc(Cl)c2nonc2c1N`, the Potency result is “inactive”.
